# Several values for one entry are separate records, joined by “and”; a condition that tells them apart may be missing. Equal entries are not always repeated. Inconclusive results are not listed. Activity calls are given as the source filed them. The call rests on the fitted dose curve; in most records, active means well fitted inhibition curve with a large enough effect; inconclusive means small, poorly fitted or top-dose-only effect; inactive means flat fitted curve, though single readings scatter.
# System: HaCat
# Assay: Cytotoxic Profiling of Annotated Libraries Using Quantitative High-Throughput Screening (AID 1296008); further: nearly all actives have a fitted effect of over 60% in size
# Conditions: Five cell lines viability, CellTiter-Glo ATP luminescence, 48-72 h; max response: hits give low values
# Excerpt: Cell-based phenotypic screening is a commonly used approach to discover biological pathways, novel drug targets, chemical probes and high-quality hit-to-lead molecules. Many hits identified from high-throughput screening campaign are ruled out through a series of follow-up potency, selectivity/specificity, and cytotoxicity assays. Prioritization of molecules with little or no cytotoxicity for a more in-depth downstream evaluation influence the future direction of projects, so cytotoxicity profiling of the screening libraries at early stage is essential for increasing the likelihood of candidate success. […] For the annotated library, we also examined the primary targets and mechanistic pathways regularly associated with cell death. To our knowledge, this is the first study to use high-throughput screening to profile large libraries for cytotoxicity assessment in both normal and cancer cell lines. In summary, the results generated here constitutes a valuable resource for the scientific community and provides insight on identifying cytotoxic compounds with particular mechanisms of action, and prioritizing compounds with suitable cytotoxicity profile for further evaluation.
# A pintool (Kalypsys) was used to transfer 23 nL of compound solution to the 1536-well assay plates. After 48 or 72 hr incubation at 37 degree Celsius, 5% CO2 and 95% humidity, 2.5 uL of CellTiter-Glo (Promega) was dispensed into each well using a dispenser (Aspect Automation, St. Paul, MN) with solenoid valves (Lee Valves, Westbrook CT). Plates were left at room temperature for 10 min before imaging the ATP-coupled luminescence using a ViewLux microplate imager (PerkinElmer, Waltham, MA).
# On the % scale 0 is the no-effect control and ±100 the full control effect; potency means the concentration at half of the fitted maximal effect.
SMILES,max response,outcome,Potency
c1ccc([C@H]2CN3CCSC3=N2)cc1,1.22% (inactive),inactive,–
CCOc1ccn(-c2ccc(F)cc2)c(=O)c1C(=O)Nc1ccc(Oc2ccnc(N)c2Cl)c(F)c1,–,–,23.5 µM (active)
Cn1c(=O)c(F)c(Nc2ccc(I)cc2F)c2c(=O)n(C[C@@H](O)CO)cnc21,–,–,0.833 µM (active)
COc1cc2c(cc1OC)CN(CCc1ccc(NC(=O)c3cccc4c(=O)c5cccc(OC)c5[nH]c34)cc1)CC2,–,inactive,–
CCCCNc1cc(C(=O)O)cc(S(N)(=O)=O)c1Oc1ccccc1,2.18% (inactive),inactive,–
Cc1ccccc1C(OCCN(C)C)c1ccccc1 (stereo not given),-11.7% (inactive),inactive,–
C#Cc1cccc(Nc2ncnc3cc(OCCOC)c(OCCOC)cc23)c1,–,–,5.9 µM (active) and 944 nM (active) and 651 nM (active)
Cc1ccc(N(CC2=NCCN2)c2cccc(O)c2)cc1,1.48% (inactive),inactive,–
CNC(=O)c1ccc(C)c(-n2c(C)cc(OCc3ccc(F)cc3F)c(Br)c2=O)c1,-14.3% (inactive),inactive,–
CC(C)NCC(O)COc1ccc(COCCOC(C)C)cc1 (stereo not given),-3.77% (inactive),inactive,–
O=NN(CCCl)C(=O)NCCCl,-4.95% (inactive),inactive,–
CS(=O)(=O)c1cccc(CNc2nc(Nc3ccc4c(c3)CCC(=O)N4)ncc2C(F)(F)F)c1,–,–,14.6 µM (active)
Cc1c(CN2CCN(C(=O)C(C)C)CC2)sc2c(N3CCOCC3)nc(-c3cnc(N)nc3)nc12,–,–,1.05 µM (active)
Cc1ccc(NC(=O)c2cccc(C(C)(C)C#N)c2)cc1Nc1ccc2ncn(C)c(=O)c2c1,–,–,13.2 µM (active)
c1ccc(-c2nn3c(c2-c2ccnc4cc(OCCN5CCOCC5)ccc24)CCC3)nc1,-14.5% (inactive),–,–
CC(C)(Sc1ccc(CCN(CCCCC2CCCCC2)C(=O)NC2CCCCC2)cc1)C(=O)O,-19.6% (inactive) and 1.18% (inactive),–,–
NS(=O)(=O)c1cc2c(cc1Cl)NC=NS2(=O)=O,-11.6% (inactive),inactive,–
CC1(C)Cc2c(-c3ccccc3)c(-c3ccc(Cl)cc3)c(CC(=O)O)n2C1,-5.26% (inactive) and -28.4% (inactive),–,–
CC(=O)Oc1ccccc1C(=O)O,–,inactive,–
CCCc1nn(C)c2c(=O)[nH]c(-c3cc(S(=O)(=O)N4CCN(C)CC4)ccc3OCC)nc12,-6.49% (inactive) and -10.8% (inactive),–,–
CNCc1ccc(-c2[nH]c3cc(F)cc4c3c2CCNC4=O)cc1,4.8% (inactive),inactive,–
OC(CN1CCC(Cc2ccc(F)cc2)CC1)c1ccc(Cl)cc1 (stereo not given),0.0814% (inactive),inactive,–
COc1cc(Nc2ncc3c(n2)-c2ccc(Cl)cc2C(c2c(F)cccc2OC)=NC3)ccc1C(=O)O,–,–,16.4 µM (active) and 833 nM (active)
Cc1ccc(-n2nc(C(C)(C)C)cc2NC(=O)Nc2ccc(OCCN3CCOCC3)c3ccccc23)cc1,-3.92% (inactive),inactive,–
CCCn1c(=O)c2[nH]c(C34CC5CC3C[C@@H](C5)C4)nc2n(CCC)c1=O,4.8% (inactive),–,–
O=C(Nc1nc2ccccc2n1CCN1CCOCC1)c1cccc([N+](=O)[O-])c1,–,inactive,–
O=C(C=Cc1ccc(/C=C/C(=O)Nc2ccc(C3=NCCN3)cc2)cc1)Nc1ccc(C2=NCCN2)cc1,-9.67% (inactive),–,–
CCN(CC)CCCC(C)Nc1nc(C)cc(Nc2ccc3nc(C)cc(N)c3c2)n1 (stereo not given),–,inactive,–
NC(=O)c1ccc(-c2nc(-c3ccc4c(c3)OCO4)c(-c3ccccn3)[nH]2)cc1,–,inactive,–

# Reference: PubChem BioAssay (NCATS)
